The campaign covered roughly 310,000 compounds. About 14,000 (4.5%) showed an effect of 50% or more. Effects have a minus sign here. The sample holds strong results, similar compounds and a random draw of the others, so the mix is not that of the screen.
Target: human ether-à-go-go-related gene (hERG) potassium channel (human, UniProt Q12809)
Test: primary screen, population patch clamp on CHO cells stably expressing hERG; higher = less effect of the substance
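Also: peak tail current of the secondary pulse compared with the same well before compound.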

Chain of human ether-à-go-go-related gene (hERG) potassium channel (Q12809 whole entry, looked up): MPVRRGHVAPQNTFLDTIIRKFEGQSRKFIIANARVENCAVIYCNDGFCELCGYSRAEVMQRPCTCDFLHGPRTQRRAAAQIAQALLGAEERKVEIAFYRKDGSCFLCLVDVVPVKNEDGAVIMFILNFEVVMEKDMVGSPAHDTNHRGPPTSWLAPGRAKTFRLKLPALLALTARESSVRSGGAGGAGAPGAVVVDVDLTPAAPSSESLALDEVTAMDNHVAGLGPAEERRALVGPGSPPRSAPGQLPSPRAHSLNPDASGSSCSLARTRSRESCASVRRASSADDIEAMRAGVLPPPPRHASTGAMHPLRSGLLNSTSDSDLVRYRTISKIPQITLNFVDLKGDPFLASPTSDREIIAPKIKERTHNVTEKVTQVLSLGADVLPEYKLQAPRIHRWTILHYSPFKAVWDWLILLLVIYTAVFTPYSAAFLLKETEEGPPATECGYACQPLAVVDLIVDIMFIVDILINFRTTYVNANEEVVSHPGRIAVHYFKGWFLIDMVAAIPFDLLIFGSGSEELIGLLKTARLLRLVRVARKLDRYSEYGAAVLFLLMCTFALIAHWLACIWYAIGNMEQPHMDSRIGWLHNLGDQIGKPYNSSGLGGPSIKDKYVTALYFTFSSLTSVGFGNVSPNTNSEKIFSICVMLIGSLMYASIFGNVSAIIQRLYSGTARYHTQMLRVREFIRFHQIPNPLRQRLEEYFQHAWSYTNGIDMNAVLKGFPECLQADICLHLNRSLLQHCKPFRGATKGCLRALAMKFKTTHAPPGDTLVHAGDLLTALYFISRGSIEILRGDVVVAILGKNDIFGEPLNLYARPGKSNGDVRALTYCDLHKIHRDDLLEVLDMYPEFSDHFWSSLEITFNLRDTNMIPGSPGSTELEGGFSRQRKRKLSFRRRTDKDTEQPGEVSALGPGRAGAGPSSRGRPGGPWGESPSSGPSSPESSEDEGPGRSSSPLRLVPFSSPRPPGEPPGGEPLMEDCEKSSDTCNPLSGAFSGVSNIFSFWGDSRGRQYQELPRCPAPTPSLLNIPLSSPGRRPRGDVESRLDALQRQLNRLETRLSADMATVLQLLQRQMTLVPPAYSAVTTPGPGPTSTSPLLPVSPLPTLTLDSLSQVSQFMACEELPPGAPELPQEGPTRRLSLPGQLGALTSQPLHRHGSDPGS

SMILES | hERG current change (%, negative = inhibition) at 10uM
COc1cc(CN2CCCCC2C(=O)Nc2ccc(Oc3ccccc3)nc2)ccc1O (stereo not drawn) | -4.36%
Cc1noc(C)c1CCC(=O)N1CCCC(N2CCN(c3ccc(F)cc3)CC2)C1 (stereo not drawn) | -53.4%
CCOc1ccccc1CN1CCN(CCCn2cccn2)CC1CCO (stereo not drawn) | -57.4%
CCCCN1C(=O)C(=O)N(CC(=O)Nc2cc(S(=O)(=O)N(C)C)ccc2C)C1=O | 6.6%
Cc1cccc(C)c1NC(=O)C1CCCN1S(=O)(=O)c1ccccc1 (stereo not drawn) | 4.4%
CN1CCN(C(=O)/C(=C\c2cccs2)NC(=O)c2ccccc2)CC1 | -75.3%
CCC(C)C(NC(N)=O)C(=O)Nc1ccc(C)c(Cl)c1 (stereo not drawn) | 10.9%
CC(=O)c1cc(CN2CCC(n3nccc3NC(=O)c3ccccc3Cl)CC2)cs1 | -56.5%
CCCn1c2c(c(=N)c3c1CCC3)CCCC2.I | 6.05%
Cc1csc(SCC(=O)Nc2nc(-c3ccccc3)cs2)n1 | -8.35%
O=C(CN1CCN(CC(=O)Nc2cccc(F)c2)CC1)NCC1(N2CCOCC2)CCCCC1 | -27%
CCn1cc(C(=O)NCCCN2CC(C)CC(C)C2)c(=O)c2cc(S(=O)(=O)N(C)C3CCCCC3)ccc21 (stereo not drawn) | -84.3%
O=C(CN1CCCCCC1)NC(c1ccccc1)c1ccccc1.O=C(O)C(=O)O | -57.7%
Cc1cc(C)cc(NC(=O)CSc2ccc(-c3ccco3)nn2)c1 | -28.8%
CN(C)c1ccc(/C=C/C=N/Nc2nc(N3CCOCC3)nc(N3CCOCC3)n2)cc1 | 0.992%
Cc1cccc(CN2CCN(CC(=O)NCCCN3CCCC3=O)C2=O)c1 | 7%
Cc1cc(-c2ccc(C)c(S(=O)(=O)N3CCN(C(=O)c4ccco4)CC3)c2)on1 | -51.8%
CC(C)C[C@@H](CN=[N+]=[N-])N1CCN(CC(C)C)CCC1=O | -3.55%
O=[N+]([O-])c1ccc(N2CCCC2)c2ncccc12 | 8.6%
O=C(C[n+]1cc(Br)cc(Br)c1)c1ccccc1.[Br-] | 8.53%
CCN(CC(=O)Nc1c(F)cccc1F)C(=O)c1cc(C)nc2ccccc12 | 9.3%
O/N=C1\CCCc2c1nc(-c1ccccc1F)n2O | 26.1%

SMILES | hERG current change (%, negative = inhibition) at 10uM
Cc1ccc2c(c1)c1ncnc(N3CCN(c4ccccc4)CC3)c1n2C | -12.3%
O=C(/C=C/c1ccccc1[N+](=O)[O-])N1CCCCC1 | -2.55%
O=C(c1cccs1)C1CN2CCC1CC2 (stereo not drawn) | -4.77%
COc1ccccc1NC(=O)C(=O)N(c1cccnc1)C(C(=O)NC(C)(C)C)c1ccccc1 (stereo not drawn) | 18.7%
COC(=O)CCC(=O)OC1(C)C(=O)C2=CN(CC3CC3)C(c3ccc(OC)cc3)=CC2=C(Br)C1=O (stereo not drawn) | 4.74%
O=C(c1ccc2c(c1)OCO2)C1CCCN(C(=O)NCc2ccccc2)C1 (stereo not drawn) | -14.3%
COc1cc(-c2nc3ccccn3c2NCC2CCCO2)ccc1O (stereo not drawn) | -17.9%
O=[N+]([O-])c1cccc(Cl)c1NCCNS(=O)(=O)c1ccccc1 | -15.2%
O=C(CCc1ccccc1)Nc1ccnn1C1CCN(C/C=C/c2ccccc2)CC1 | -72.1%
COc1ccc(Cn2c(SCc3ccc(C)cc3)nc3cc(OC)c(OC)cc3c2=N)cc1Cl | 14.6%
O=C(O)c1cc([N+](=O)[O-])c(NCc2cccnc2)c([N+](=O)[O-])c1 | 9.52%
COc1ccc(N2CCN(C(=O)c3ccc4c(c3)[nH]c(=S)n3c5ccccc5nc43)CC2)cc1 | 16.7%
Cn1c(=O)oc2cc(S(=O)(=O)NCCC(=O)N3CCN(c4ccccc4F)CC3)ccc21 | -17%
CCS(=O)(=O)NCC(c1cccnc1)N1CCN(c2ccccc2F)CC1 (stereo not drawn) | -3.19%
CC(C)C(=O)NNS(=O)(=O)c1ccccc1[N+](=O)[O-] | 3.1%
CCOC(=O)N1CCN(C(=O)C2CCN(C(=O)c3ccc([N+](=O)[O-])cc3)CC2)CC1 | -72%
Cc1cc(C)n2nc(N)c(N=Nc3ccccc3)c2n1 | -3.32%
O=C1NC(Cc2ccccc2)c2nc3ccccc3c(=O)n2-c2cc(Cl)ccc21 (stereo not drawn) | 11.4%
OCCCn1c(C2CCCN2c2nc(-c3ccc(F)cc3)cs2)nc2cc(C(F)(F)F)ccc21 (stereo not drawn) | -21%
Cn1c(=O)[nH]c(=O)c2c1nc(CN1CCN(c3cccc(Cl)c3)CC1)n2CCc1ccccc1 | -21.8%
CN(C(=O)c1ccc(OC2CCN(CCc3ccccc3)CC2)cc1)C1CCOCC1 | -9.93%
CCN(CC)C(=O)C1CCN(S(=O)(=O)c2ccc(-n3cnnn3)cc2)CC1 | -30%

SMILES | hERG current change (%, negative = inhibition) at 10uM
O=C(O)C(=O)O.OCCN1CCN(c2cc(-c3ccccc3)c3ccccc3n2)CC1 | -63.3%
O=C(c1ccccc1F)N1CCN(c2ncccn2)CC1 | 3.24%
N/C(=N\OC(=O)c1ccccc1[N+](=O)[O-])c1cccnc1 | -2.9%
CC(=O)Nc1ccc(NC(=O)CSc2ccc(-c3ccco3)nn2)cc1 | -2.54%
COc1cc(C2=NOC(C(=O)NC3CCCCC3)C2)cc(OC)c1OC (stereo not drawn) | -8.08%
O=C(COc1ccccc1[N+](=O)[O-])N(Cc1ccco1)C1CCS(=O)(=O)C1 (stereo not drawn) | -6.3%
O=C(CSc1ccc2nnc(-c3ccc(Cl)cc3)n2n1)N1CCCc2ccccc21 | 1.71%
CCCS(=O)(=O)N1CCCC(C(=O)NC(C)c2ccc3c(c2)OCCO3)C1 (stereo not drawn) | 9.55%
Cn1c(N2CCC(C(N)=O)CC2)nc2c1c(=O)n(Cc1cccc(Br)c1)c(=O)n2C | -64.7%
Cc1nc(CCNC(=O)CC2C(=O)NCCN2Cc2ccoc2)nc2c1CCCC2 (stereo not drawn) | -36.7%
CCCN1C(=O)CC(C(=O)OC)=C1C | 12.9%
Cl.N/C(=N\O)C1COc2ccccc2O1 (stereo not drawn) | 16.4%
CCN(CC(=O)NCc1ccc(F)cc1)C(=O)COc1ccc2ccccc2c1 | -70.5%
C=C1CCN(c2ccc(C(=O)NCCC)cc2[N+](=O)[O-])CC1 | -48.3%
CN(C)C(=O)CSc1nnc([C@H](Cc2ccccc2)NC(=O)OC(C)(C)C)o1 | 5.98%
O=S(=O)(NCC(c1ccco1)N1CCN(c2ccccc2F)CC1)c1ccc(F)cc1 (stereo not drawn) | -11.2%
N#Cc1c(NCCCO)nc(NCc2ccccc2)c2c1CCN(Cc1ccccc1)C2 | -43.4%
COCCCNC(=O)c1cc2c(=O)n3cc(C)ccc3nc2nc1NCC1CCCO1 (stereo not drawn) | -71.9%
COc1ccc(S(=O)(=O)N2CCN(CC(=O)Nc3ccc(F)c(F)c3)CC2)cc1 | -66.4%
Cc1cc(C(C)(C)C)ccc1OCCOCCN1CCCC1 | -44.5%
Cc1ccc(S(=O)(=O)N(C)CCCC(=O)Nc2ccncc2)cc1 | -63%
Cc1ccc(S(=O)(=O)N2CCCCC2)cc1NC(=O)CSc1ncnc2ccccc12 | -36.2%

SMILES | hERG current change (%, negative = inhibition) at 10uM
Cc1ccc(C)c(NC(=S)NCc2ccccc2)c1 | 13.8%
Cc1cc(N2CCN(c3ccccc3)CC2)nc2ccccc12 | 3.04%
O=C(CCc1nnc2n(Cc3ccc(F)cc3)c(=O)c3ccccc3n12)NCCCN1CCOCC1 | -16.4%
COc1ccc(C)cc1NC(=O)CN1CCN(CC(=O)Nc2ccccc2F)CC1 | -48.7%
c1ccc(-c2nc(NCc3ccco3)c3ccccc3n2)nc1 | -62.9%
CCCCN(C)C(=O)c1nc2ccccn2c1CNCCCn1nnc2ccccc21 | -38%
O=C(OCC#CCSc1nnc(-c2cccc3ccccc23)o1)c1ccco1 | -2.9%
CCn1cc(/C=C(/C#N)S(=O)(=O)c2ccccc2)cn1 | -8.15%
O=C(NC1CCN(CCc2c[nH]c3ccccc23)CC1)c1ccccc1 | -71.7%
O=C(c1cc(C2CC2)on1)N1CCN(c2ccccc2)CC1 | -14.1%
Oc1cc2ccccc2cc1-c1nnc2n1-c1ccccc1SC2 | -8.27%
CC(/C=C/c1ccco1)=N\NC(=O)CNc1cccc(C)c1 | 18.1%
COc1ccccc1CNC(=O)CSc1ccc(Br)cc1 | -3.01%
Cc1cc(=O)oc2cc(OC(C)C(=O)NC3CCCC3)ccc12 (stereo not drawn) | -33.4%
COCCN=C1Sc2nc3ccc(C)cc3cc2CN1Cc1cccs1 | -11.1%
COc1cccc(/C=C/C2=CC(C)(C)NC(=S)N2)c1 | 16%
CCN1CCN(Cc2cccc(Oc3ccc(Cl)cc3)c2)CC1 | -56.9%
CC(C)(C)c1ccc(OCCCNC2CCCC2)cc1.O=C(O)C(=O)O | -54.5%
COc1cc(N2CCOCC2)ccc1/C=C1\C(=O)NC(=O)N(Cc2ccc3c(c2)OCO3)C1=O | 16.5%
COCCNCCCOc1ccc(C(C)(C)c2ccccc2)cc1.O=C(O)C(=O)O | -29.3%
CN(Cc1nccn1C)C(=O)CC1C(=O)NCCN1Cc1ccc(F)cc1Cl (stereo not drawn) | -68.9%
